Experimental data: PubChem BioAssay AID1159580 (chemical genetic matrix, 2015)
Several values for one entry are separate records, joined by “and”; a condition that tells them apart may be missing. Identical values can stand only once. Hit rate of the full screen: of about 5,500 compounds, about 2,000 (36%) were called active. Not shown: some 18% with an inconclusive outcome. Rule as the data show it: active = normalized growth mostly below about 0.91 (no sharp cut-off); inconclusive = no clear call, values can overlap the other calls; inactive = mostly above about 0.92. Some of the results follow.

Assay: chemical genetic growth profiling, strain panel (AID 1159580);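 also: tested at 20 µM; growth read once vehicle control cultures reached saturation at 30 °C; 1 = growth at the plate median or of vehicle wells; lower values mean less growth of the strain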
Settings: S. cerevisiae deletion strains, growth OD

Measured: normalized growth

Nc1ccc(S(=O)(=O)NC(=O)c2ccccc2)cc1
inactive: locus YAL013W, strain DEP1, active compounds read low 1.01 | locus YAL021C, strain ccr4, active compounds read low 0.985 | locus YAL026C, strain drs2, active compounds read low 1 | locus YAL030W, strain snc1, active compounds read low 1.01 | locus YBL061C, strain skt5, active compounds read low 0.99 | locus YBR009C, strain hhf1, active compounds read low 0.959 | locus YBR021W, strain FUR4, active compounds read low 1.04 | locus YBR023C, strain chs3, active compounds read low 0.995 | locus YBR171W, strain sec66, active compounds read low 0.992 | locus YBR229C, strain ROT2, active compounds read low 1.01 | locus YBR231C, strain swc5, active compounds read low 0.992 | locus YBR279W, strain paf1, active compounds read low 0.985 | locus YCL011C, strain gbp2, active compounds read low 1 | locus YCL016C, strain dcc1, active compounds read low 1.01 | locus YCL029C, strain bik1, active compounds read low 1.02 | locus YCL061C, strain MRC1, active compounds read low 0.979 | locus YCL069W, strain vba3, active compounds read low 0.968 | locus YCR088W, strain abp1, active compounds read low 0.978 | locus YDL005C, strain med2, active compounds read low 0.992 | locus YDL035C, strain GPR1, active compounds read low 1.01 | locus YDL040C, strain nat1, active compounds read low 0.998 | locus YDL074C, strain BRE1, active compounds read low 1.01 | locus YDL101C, strain DUN1, active compounds read low 1.01 | locus YDL134C, strain PPH21, active compounds read low 1.02 | locus YDL185W, strain tfp1, active compounds read low 0.999 | locus YDL192W, strain arf1, active compounds read low 1.02 | locus YDR001C, strain nth1, active compounds read low 0.975 | locus YDR069C, strain doa4, active compounds read low 0.973 | locus YDR101C, strain arx1, active compounds read low 1.02 | locus YDR137W, strain rgp1, active compounds read low 0.959 | locus YDR159W, strain sac3, active compounds read low 0.948 | locus YDR162C, strain NBP2, active compounds read low 1 | locus YDR195W, strain ref2 0.957 | locus YDR297W, strain sur2, active compounds read low 0.997 | locus YDR318W, strain mcm21, active compounds read low 1.03 | locus YDR334W, strain swr1, active compounds read low 0.934 | locus YDR335W, strain msn5, active compounds read low 0.985 | locus YDR388W, active compounds read low 1.02 | locus YDR392W, strain spt3, active compounds read low 1.01 | locus YDR502C, strain sam2, active compounds read low 1.03 | locus YEL003W, strain gim4, active compounds read low 0.99 | locus YEL037C, strain rad23, active compounds read low 0.988 | locus YEL061C, strain CIN8 (second series), active compounds read low 0.993 | locus YEL061C, strain CIN8, active compounds read low 1.01 | locus YER015W, strain faa2, active compounds read low 0.998 | locus YER016W, strain bim1, active compounds read low 0.974 | locus YER110C, active compounds read low 1.03 | locus YER111C, strain swi4, active compounds read low 1.01 | locus YER155C, strain BEM2 (second series), active compounds read low 1.02 | locus YER155C, strain BEM2, active compounds read low 1.01 | locus YER167W, strain BCK2, active compounds read low 1 | locus YFR010W, strain ubp6, active compounds read low 0.951 | locus YGL078C, strain dbp3, active compounds read low 1.02 | locus YGL086W, strain mad1, active compounds read low 1.01 | locus YGL167C, strain pmr1, active compounds read low 0.964 | locus YGL173C, strain kem1, active compounds read low 0.986 | locus YGL227W, strain vid30, active compounds read low 0.967 | locus YGL240W, strain doc1, active compounds read low 0.998 | locus YGL248W, strain PDE1, active compounds read low 1 | locus YGL253W, strain hxk2, active compounds read low 0.989 | locus YGR135W, strain pre9, active compounds read low 1.02 | locus YGR252W, strain gcn5, active compounds read low 0.997 | locus YHR013C, strain ard1, active compounds read low 0.98 | locus YHR027C, strain rpn1, active compounds read low 0.993 | locus YHR030C, strain SLT2, active compounds read low 1.01 and 0.995 | locus YHR079C, strain IRE1 (second series), active compounds read low 1.01 | locus YHR079C, strain IRE1, active compounds read low 0.98 | locus YHR094C, strain hxt1, active compounds read low 1.01 | locus YHR129C, strain ARP1, active compounds read low 0.996 | locus YHR142W, strain chs7, active compounds read low 0.997 | locus YHR200W, strain rpn10, active compounds read low 1.02 | locus YIL066C, strain RNR3, active compounds read low 1.01 | locus YIL073C, strain SPO22, active compounds read low 1.06 | locus YIL125W, strain kgd1, active compounds read low 1.01 | locus YIR030C, strain dcg1, active compounds read low 1.02 | locus YJL092W, strain hpr5, active compounds read low 0.993 | locus YJL095W, strain BCK1 (second series), active compounds read low 0.996 | locus YJL095W, strain BCK1, active compounds read low 0.994 and 0.999 | locus YJL115W, strain asf1, active compounds read low 0.999 | locus YJL129C, strain trk1, active compounds read low 0.983 | locus YJL134W, strain LCB3, active compounds read low 1.01 | locus YJL154C, strain vps35, active compounds read low 0.99 | locus YJL164C, strain tpk1, active compounds read low 0.979 | locus YJL166W, strain qcr8, active compounds read low 0.983 | locus YJL168C, strain set2, active compounds read low 1.01 | locus YJL187C, strain SWE1 (second series), active compounds read low 1.01 | locus YJL187C, strain SWE1, active compounds read low 0.992 | locus YJR043C, strain POL32, active compounds read low 1.01
